Sfp inh – qHTS Assay for Inhibitors of Bacillus subtilis Sfp phosphopantetheinyl transferase (PPTase); AID 1490, 2009; 3.5% of 310,000 active; Potency, µM, without a hit: largest response in the series, negative = inhibition, usual class: inhibitors; Biochemical Sfp PPTase activity, qHTS; 4'-phosphopantetheinyl transferase ffp (Bacillus subtilis), Q9F4F7;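 further: the enzyme is Sfp with the accession as filed and its product quenches rhodamine fluorescence; potency means the concentration at half of the fitted maximal effect; 0% = enzyme reaction without inhibitor and -100% = no enzyme wells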
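With Hepes-Na pH 7.6 buffer containing 10 mM MgCl2, Sfp (15 nM) modified BHQ-2-YbbR (12.5 uM) using rhodamine-CoA (5 uM). Two reads 30 minutes apart at 525/598 nm yielded each well's rate.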
TCR activator – Activators of T cell receptors: qHTS campaign | AID 504894, 2011 | 330,000 tested, under 10 active | Potency, µM (highest dose often 9.22 µM), without a hit: at the top dose activation of IL-2 secretion, most hits filed as activators | primary human leukocytes, anti-CD3, IL-2 HTRF, 48 h; further: % of control where 0% means no effect
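IL-2 produced over 48 hr by a-CD3 bead-stimulated primary human leukocytes exposed to compounds was detected with a homogeneous time-resolved FRET immunoassay, 665nm acceptor signal after 320nm excitation.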
ClpP mod – qHTS Assay for Activators of ClpP; ATP-dependent Clp protease proteolytic subunit (Bacillus subtilis (strain 168)), P80244; purified B. subtilis ClpP, FRET peptide cleavage, 20 min; Potency, µM (titrated, usually from 57.5 µM), for inactives: top-dose activity change, negative = active; 1.9% of 340,000 active; AID 651965, 2013; active means well fitted falling curve with a large enough effect; inconclusive means small, poorly fitted or top-dose-only effect; inactive means no such curve, though single readings can be large or run the other way; further: potency means the concentration at half of the fitted maximal effect; the source files actives as falling curves though it sought activators and does not explain the sign; nearly all actives have a fitted effect of over 65% in size
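Purified B. subtilis ClpP, 10 microg/mL final in Tris/HCl pH8 with KCl, BSA, glycerol and Tween-20, cleaved an Abz/nitrotyrosine-quenched decapeptide. Fluorescence (ex 320, em 430) was read at 0 and 20 min at room temperature. Delta was normalized to 5.8 microM ADEP and DMSO/no-enzyme controls.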
uPA surface inh – qHTS for Inhibitors of Cell Surface uPA Generation | cell surface uPA generation assay, qHTS | Potency, µM (series often up to 38.3 µM), inactives show at the top dose activity change, negative = inhibition, usual class: inhibitors | 0.31% of 330,000 active | AID 540303, 2011; active means well fitted inhibition curve with a large enough effect; inconclusive means small, poorly fitted or top-dose-only effect; inactive means no such curve, though single readings can be large or run the other way; tested in mouse RAW 264.7 cells; further: potency means the concentration at half of the fitted maximal effect; on the % scale 0 is the no-effect control and ±100 the full control effect; nearly all actives have a fitted effect of over 55% in size
The depositor's hits bear a star; u = inconclusive; x = no result given; [ ] = another dose, or the depositor's remark. Shown are actives, neighbours in structure and some others; about 4.2% of the full set was active somewhere. Unless noted, the call rests on the fitted dose curve; in most records, active means well fitted curve in the direction sought with a large enough effect; inconclusive means small, poorly fitted or top-dose-only effect, or another doubt; inactive means no such curve, though single readings can be large; an effect the other way counts as inactive or inconclusive.

SMILES	Sfp inh	TCR activator	ClpP mod	uPA surface inh
Cn1c(C(=O)NCc2ccco2)cc2c(=O)[nH]c3ccccc3c21	7%	-12%	28µM*	-1%
CCc1cccc(C)c1NC(=O)CN1C(=O)C2(SCC(=O)N2c2cccc(F)c2)c2ccccc21 (stereo not drawn)	x	x	-2%	x
O=C(CCc1c[nH]c2ccccc12)Nc1ccc(S(=O)(=O)Nc2ncccn2)cc1	6%	-3%	32µM*	6%
CC(=O)N1N=C(c2ccc(Br)cc2)OC12CCCC2	10%	-5%	1%	2%
COc1cc(CNc2ccc(O)cc2)cc(Br)c1OCc1ccccc1F	28µM*	6%[46.1 µM]	-4%	-3%
COC(=O)Cc1ccc2sc(-c3ccccc3)nc2c1	u	-4%[46.1 µM]	28µM*	-1%
COc1ccc(C(=O)Nc2cccc(C(C)=O)c2)cc1OC	-3%	x	-1%	x
O=C(Nc1ccncc1)C1C(=O)c2ccccc2N(Cc2ccccc2)C1=O (stereo not drawn)	x	x	-6%	x
CC1CCC(NC(=O)C2(C)Cc3ccccc3C(=O)N2Cc2ccc(Cl)cc2)CC1 (stereo not drawn)	x	x	-2%	x
Cc1ccc2nc(/C=C/c3ccc(N(C)C)cc3)ccc2c1	x	x	-4%	x
Oc1ccccc1N1CCN(C(=S)NCCc2ccccc2)CC1	45µM*	-2%[46.1 µM]	-1%	-1%
COc1ccc(-c2nnc3ccc(SC(C)C)nn23)cc1OC	x	x	-1%	x
Cc1cc(NS(=O)(=O)c2ccc(Nc3nc(-c4sc(N)nc4C)cs3)cc2)no1	50µM*	6%	-1%	-3%
CCOC(=O)c1n[nH]n2c1nc(=O)c1ccccc12	9%	6%	x	-1%
CCOC(=O)COc1ccc(C)cc1C(=O)c1ccn2nc(-c3ccc(F)cc3)cc2n1	x	x	-4%	x
CC1(C)CC(=O)C(C(C2=C(O)CC(C)(C)CC2=O)c2ccc(Br)s2)C(=O)C1 (stereo not drawn)	20µM*	-7%[46.1 µM]	1%	-6%
c1ccc2c(c1)OCc1cn[nH]c1-2	4%	-2%	-2%	14%
COc1ccc(NC(=O)CSc2ncccc2C(=O)O)cc1OC	x	x	-1%	x
COc1cc(-c2cccs2)cc(=O)c2c(C)oc(C)c12	45µM*	3%	-2%	2%
Cc1ccc2[nH]c(=O)c(-c3noc(C(C)C)n3)cc2c1	-2%	3%	5%	-14%
CCOc1ccc(C(C)=O)cc1N1C(=O)C2C(C1=O)C1C=CC2C12CC2 (stereo not drawn)	7%	0%	-1%	-10%
Cc1ccc(Cn2c(C)cc3c(c2=O)C(c2cccs2)C(C#N)=C(N)O3)cc1 (stereo not drawn)	25%	x	-1%	5%
CC(C)C[C@H](NC(=O)OC(C)(C)C)C(=O)N/N=C/C1=Cc2ccccc2OC1C (stereo partly drawn)	18%	1%	28µM*	x
Cc1cc(-c2n[nH]c(=S)n2-c2ccccc2)nn1C	79µM*	-7%[46.1 µM]	u	-1%
Cc1cccc(N=C2NC(=O)/C(=C/c3cccn3C)S2)c1C	79µM*	-1%	x	-1%
SMILES	Sfp inh	TCR activator	ClpP mod	uPA surface inh
COc1ccc(-n2ccnc2SCC(=O)Nc2nnc(C)s2)cc1	x	x	-6%	x
O=C(NCc1ccccc1)c1ccc(/C=N/O)nc1	-19%	5%	1%	-4%
CCCNC(=O)N1CCN(Cc2ccco2)CC1	7%	4%	x	3%
Cc1ccccc1OCCC(=O)OCC(=O)c1c(N)n(CC(C)C)c(=O)n(C)c1=O	x	3%	28µM*	-2%
Cc1nc(NC(=S)NC(=O)COc2ccccc2Cl)ccc1Br	1%	3%[46.1 µM]	28µM*	1%
COC(=O)c1ccc(Cn2cc(/C=C\[N+](=O)[O-])c3ccccc32)o1	56µM*	3%	x	-5%
CCN1CCN(C(=O)Cn2c(-c3cccs3)cc3ccccc32)CC1	x	x	32µM*	x
CC(=O)c1cccc(N(CC(=O)NC2CCCCC2)C(=O)CCC(=O)Nc2nc(C)cs2)c1	5%	16%	x	-2%
c1ccc(Nc2nc(NCc3ccco3)c3ccccc3n2)cc1	16µM*	-2%	0%	-15%
COc1cccc(C(=O)CC2(O)C(=O)N(Cc3ccccc3)c3ccccc32)c1 (stereo not drawn)	x	x	0%	x
N#Cc1ccc(CSc2nc3c(c(=O)[nH]2)CCCC3)cc1	x	x	1%	x
Cc1ccc(-n2ncc(Br)c(Br)c2=O)cc1	4%	4%	1%	13µM*
CCC(=O)N1c2ccccc2CC1C(=O)NCc1cccc(C)c1 (stereo not drawn)	x	x	0%	x
CCOC(=O)N1CCC(=NNc2nc(C)cc(=O)[nH]2)CC1	79µM*	-4%	-1%	3%
Cc1ccc(S(=O)(=O)/N=C(\Sc2ccccc2)c2ccccc2)cc1	-20%	-1%	0%	x
Cn1c(NN)nc2ccccc2c1=O	18µM*	-5%	0%	22%
COc1cc(C(=S)N2CCOCC2)cc(OC)c1OS(=O)(=O)c1ccc(Cl)cc1	45µM*	x	-2%	-12%
N#CC(C(=O)NC1CCCCC1)=C1CCCCCC1	-23%	-2%[46.1 µM]	16µM*	u
CCOc1ccc(-c2nc(Cn3c(=O)cc(-c4ccccc4)c4c(C)nn(C)c43)c(C)o2)cc1	x	x	-6%	x
Cc1ccc(C(=O)Nc2ccc3nc(SCC(=O)N4CCCc5ccccc54)sc3c2)cc1	x	x	20µM*	x
O=S(=O)(Nc1ncccn1)c1ccc(NC(=S)Nc2ccc(Cl)cc2)cc1	40µM*	-6%	-4%	u
COc1cccc(/C=C/C(=O)OCC(=O)Nc2cccc(S(=O)(=O)NC3=NCCCCC3)c2)c1	x	2%	4%	0%
COc1ccc(CNc2cc(-c3ccoc3)ncn2)c(OC)c1	45µM*	x	x	x
Cc1ccnc(NS(=O)(=O)c2ccc(Oc3ccccc3)cc2)c1	11%	-2%	28µM*	-6%
Clc1ccccc1-c1nnc(-c2cccs2)o1	9%	-4%	x	-8%
CCOc1cc(N2CCOCC2)c(OCC)cc1NC(=O)c1ccc(OCc2c(C)noc2C)c(OC)c1	0%	2%[46.1 µM]	11µM*	6%
COc1ccc(C2=NN(CCC(=O)NCc3ccc4c(c3)OCO4)C(=O)CC2)cc1	7%	2%	-3%	2%
